Screening data: PubChem, several laboratories
IEC-6 tox: cytotoxicity in IEC-6 intestinal epithelial cells, primary screen, cytotoxicity control for KLF5 inhibitor project, cell-based, luminescence. IEC-6 cytotoxicity, luminescence viability. inhibition, % at 5 µM. hit rate 0.78% among 290,000; in the data active = inhibition above about 22%;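 note: 0% = plate median of test compound wells and 100% = cytotoxic reference compound wells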
APP 5UTR inh: inhibitors of APP translation via 5'UTR reporter, primary screen, APP 5'UTR luciferase, SH-SY5Y cells. inhibition, % at 2 µM. hit rate 0.82% among 190,000. SH-SY5Y APP 5'UTR-luciferase reporter, luminescence;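 active = inhibition above a set limit, derived from the sample mean plus 3 SD, cut at about 45% in these data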
BaF3 parental: parental Ba/F3 cell viability inhibition, counter-screen for JAK2V617F inhibitor project, murine pro-B, CellTiter-Glo luminescence. CellTiter-Glo ATP luminescence. AID 1486, 2009. hit rate 1.1% among 220,000. inhibition, % at 5.6 µM;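 active = inhibition above a per-campaign cutoff, the mean inhibition of all tested compounds plus 3 SD, cut at about 27% in these data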;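 note: 0% = DMSO wells and 100% = JAK Inhibitor I control wells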
KLF5 inh: KLF5 expression inhibitors, primary screen, DLD-1 cells, luminescence; AID 1700, 2009; hit rate 0.23% among 290,000; inhibition, % at 5 µM; DLD-1 KLF5 promoter-luciferase reporter;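 active = inhibition above a per-plate limit of that plate's mean compound inhibition plus 3 SD, cut at about 60% in these data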;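 note: 0% = DMSO wells and 100% = LY294002 at 200 µM; higher means less KLF5 promoter-driven luciferase light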
Ba/F3 V617F tox: reduced viability of JAK2V617F-dependent Ba/F3 cells, primary screen, JAK2V617F inhibitor project, cell-based, Ba/F3 EpoR-JAK2V617F, luminescence; ATP luminescence; inhibition, % at 5.6 µM; hit rate 1.1% among 220,000;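 active = inhibition above the campaign mean plus 3 SD over all tested compounds, cut at about 24% in these data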;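 note: cytokine-independent growth of Ba/F3 cells driven by EpoR plus mutant JAK2; 0% = DMSO-treated cells and 100% = JAK inhibitor I control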
aSyn UTR inh: MLPCN primary screen, SNCA 5' untranslated region; hit rate 0.82% among 300,000; inhibition, % (tested at 7.5 µM); alpha-synuclein 5'UTR reporter, inhibitor activity; AID 1813, 2009; in the data active = inhibition above about 60%;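 note: H4 neuroglioblastoma cells stably carrying SNCA 5'UTR luciferase fusion; 0% = DMSO wells and 100% = positive control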
* = called active by the depositor; ? = inconclusive; nt = no result shown. Compounds with a hit are over-represented: about 2.2% of the library has one in this group of screens.

SMILES | IEC-6 tox | APP 5UTR inh | BaF3 parental | KLF5 inh | Ba/F3 V617F tox | aSyn UTR inh
Cc1ccc(NC(=O)C(C)OC(=O)c2ccc(NC(=O)CC#N)cc2)cc1S(=O)(=O)N1CCOCC1 (centres undefined) | nt | nt | nt | nt | nt | 12
CCCc1nnc(NC(=O)c2nc(S(=O)(=O)Cc3cccc(C)c3)ncc2Cl)s1 | 7 | nt | nt | 4 | nt | -30
Cc1c(CCC(=O)O)c(=O)oc2cc3oc4c(c3cc12)CCCC4 | 2 | nt | 1 | -15 | -2 | 68*
Cc1c(C(=O)Nc2ccccc2F)sc2ncn(CC(=O)N3CCOCC3)c(=O)c12 | 0 | nt | nt | -29 | nt | 20
Cc1cc(C)c(C(=O)Nn2c(C)nc3ccccc3c2=O)cc1C | 0 | nt | nt | -49 | nt | -2
Cc1cc(C)c2nc(/N=C(\N)NC(=O)Nc3ccccc3)nc(C)c2c1 | 0 | -6 | 66* | -15 | 69* | -20
COc1cccc(N/C(N)=N/c2nc(CSc3ccccn3)cc(=O)[nH]2)c1 | -9 | 89* | 10 | 1 | 1 | -30
Brc1ccc(-c2nc(-c3ccccn3)no2)o1 | 7 | -92 | 6 | -25 | 1 | 80*
COc1ccc(CCn2c(N)c(C(=O)NCc3ccco3)c3nc4ccccc4nc32)cc1 | 2 | -6 | 38* | -18 | 37* | -3
CC(C)CN1CCC(=O)N(CCO)CC1 | 1 | nt | nt | 2 | nt | -10
COc1ccc(-c2n(CC(=O)OC3CC(C)CCC3C(C)C)c3ccccc3[n+]2C)cc1 (centres undefined) | 21 | 14 | 89* | 52 | 100* | 101*
O=C(c1noc2c1CCCC2)N1CCC(CO)(Cc2ccccc2Cl)CC1 | -10 | -11 | 0 | -14 | -4 | 21
CCSc1nc2sc3c(c2c(=O)n1-c1ccc(OC)cc1)CCN(C)C3 | -6 | nt | 38* | -18 | 13 | 4
C/C(=N\NC(=O)c1cc(-c2cccnc2)nc2ccccc12)c1ccc(O)cc1O | 3 | 66* | 5 | 3 | -1 | 105*
CCOc1ccc(S(=O)(=O)NCCC(=O)N2CCN(c3ccccc3O)CC2)cc1 | nt | nt | nt | nt | nt | -2
COc1cc2c(cc1OC)C(c1ccc3c(c1)OCO3)C1=C(CC(C)(C)CC1=O)N2 (centres undefined) | -3 | 3 | 4 | -28 | 3 | -25
O=C(Cc1cccs1)N/N=C/c1ccccc1 | -2 | nt | 0 | -21 | -4 | -19
COc1ccc(CCNc2nc(-c3sc(C)nc3C)cs2)cc1OC | 1 | 55* | 4 | -19 | -1 | 18
Cc1cc(-c2nnc(CCC(=O)N(C)Cc3cccc4ccccc34)o2)no1 | 8 | -12 | 2 | -44 | 4 | 1
CC1=CC(=O)C(C(C)C)=C/C1=N/OS(=O)(=O)c1ccccc1 | -1 | nt | 104* | -15 | 99* | -23
CC(=O)Nc1cc(OC(C)=O)c2nonc2c1OC(C)=O | 100* | 17 | 103* | 115* | 101* | nt
CN(C(=S)NCCN1CCOCC1)C(c1ccccc1)c1ccccc1 | -5 | -8 | 44* | -43 | 16 | -8
CC(C)C(=O)NC(c1cccc([N+](=O)[O-])c1)c1c(O)ccc2ccccc12 (centres undefined) | 0 | -18 | 0 | -23 | -5 | -4
CCc1cccc(CC)c1NC(=O)CN1CCc2cc(OC)c(OC)cc2C1 | 5 | nt | nt | -7 | nt | -1
COc1ccc(Cn2c(SCc3ccccc3C)nc3cc(OC)c(OC)cc3c2=N)cc1 | 3 | -5 | 2 | -10 | -1 | 93*
SMILES | IEC-6 tox | APP 5UTR inh | BaF3 parental | KLF5 inh | Ba/F3 V617F tox | aSyn UTR inh
Cc1cccc(N2CCN(C(=S)Nc3ccc4nc(N5CCN(C)CC5)cc(C)c4c3)CC2)c1C | -1 | 87* | 2 | -24 | -2 | 95*
Cc1c(C(=O)C(=O)N2c3ccccc3CC2C)c2ccccc2n1C (centres undefined) | 9 | -7 | 8 | 4 | 3 | -8
COc1cc(/C=C2/NC(=O)N(c3cccc(Cl)c3)C2=O)ccc1O | 21 | 55* | 76* | -40 | 100* | -10
CCCCc1ccc(-c2nc(-c3ccncc3)no2)cc1 | 0 | -176 | 3 | -84 | -2 | 91*
CCOCc1nnc(NC(=O)c2ccc(OC)cc2)s1 | -4 | 47* | -1 | -66 | -1 | -73
Cc1cccc(OCc2n(CC(=O)OC3CC(C)CCC3C(C)C)c3ccccc3[n+]2C)c1 (centres undefined) | 0 | -32 | 88* | -16 | 101* | ?
COCCN1CCN(C(=O)c2ccc3oc(CCc4ccccc4)nc3c2)CC1 | -3 | nt | nt | -52 | nt | -40
Cc1cc(N2C(=O)C=CC2=O)c([N+](=O)[O-])cc1C | 5 | 62* | 3 | -22 | -2 | 21
CCn1c(=O)n(CC)c2cc(NC(=O)C(C)c3ccccc3)c(Br)cc21 (centres undefined) | 0 | nt | nt | -36 | nt | 4
COc1ccc(C=C2c3ccccc3C(=O)c3ccccc32)c(OC)c1 | 87* | nt | 83* | 61 | 84* | 98*
CN1CCN(C(c2cccnc2)c2ccc3cccnc3c2O)CC1 (centres undefined) | 3 | 5 | 10 | 41 | 14 | -11
CCc1ccc(C(=O)COC(=O)c2ccccc2OC)cc1 | -2 | nt | nt | -23 | nt | -45
CCCC(NCC(O)COc1ccc(-c2ccccc2)cc1)c1ccccc1 (centres undefined) | 14 | 14 | -3 | -8 | -1 | 83*
COC(=O)Nc1ccc(S(=O)(=O)N2CCCc3ccccc32)cc1 | 74* | 90* | 79* | 51 | 85* | 84*
CNS(=O)(=O)c1cccc(C(=O)Nc2cccnc2)c1 | -11 | 22 | 2 | -22 | -3 | 14
Cc1ccccc1Cn1ccc(=NCc2ccccc2)cc1 | 15 | 2 | 79* | -30 | 100* | -7
CC(CC(=O)N1CCc2ccccc21)S(=O)(=O)c1ccc2c(c1)NC(=O)CO2 (centres undefined) | -9 | nt | nt | -31 | nt | 6
Cc1nc2ccccc2cc1OCc1ccccc1 | 1 | -5 | 8 | 11 | 0 | -46
Cc1cn2c(=O)c(C(=O)N3CCN(c4ccccc4F)CC3)cnc2s1 | nt | nt | nt | nt | nt | -3
COc1ccc(-c2cc(C(=O)O)nc3ccc4ccccc4c23)cc1OC | 4 | -1 | 7 | -22 | 3 | -43
CC1CCCC(C)N1CCCNC(=O)c1cc2c(s1)-c1ccccc1OC2 (centres undefined) | 2 | nt | nt | -11 | nt | 70*
O=S1(=O)N=C(N2CCN(Cc3ccccc3)CC2)c2ccccc21 | 9 | 2 | 60* | -5 | -4 | -6
O=C(CC1C(=O)NCCN1Cc1c(F)cccc1Cl)NCCCn1cccn1 (centres undefined) | 0 | nt | -3 | -5 | 0 | 4
S=C(Nc1ccc(Cl)cc1)N1CCN(C2CCCCC2)CC1 | -4 | -10 | 36* | -3 | 23 | -11
COc1ccc(-c2csc(Nc3ccc(S(N)(=O)=O)cc3)n2)cc1OC | -3 | -6 | 2 | -25 | -2 | 62*
